According to PubChem BioAssay (NCATS):
Inconclusive results are not listed. Calls of active or inactive are those of the source. Unless noted, the call rests on the fitted dose curve.

Key:
[1] = qHTS drug screen for cell cycle checkpoint inhibitors in PARPi-resistant BRCA-mutant ovarian cancer cell lines. (AID 1963452); details: PEO1/OlaR viability, CellTiter-Glo luminescence, 96 h; for Z-AUC: stronger effect = lower value
In short: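 PEO1, PEO4 and PEO1/OlaR ovarian cancer cells, 600 per well, exposed 96 h at 37C to a dilution series. Viability read by CellTiter-Glo luminescence, normalized to DMSO and empty wells; activity summarized as Z-AUC.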

[2] = qHTS profiling for inhibitors of Plasmodium falciparum proliferation (AID 504749; active means well fitted inhibition curve with a large enough effect; further: nearly all actives have a fitted effect of over 60% in size); details: P. falciparum in erythrocytes, SYBR Green DNA, 72 h
In short: (§1)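 P. falciparum-infected erythrocytes (0.3% parasitemia, 2.5% hematocrit final) were exposed to compounds for 72 h at 37 C in 5% CO2, then lysed with SYBR Green buffer overnight at room temperature; parasite DNA fluorescence was normalized to artemisinin and DMSO controls.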

3D7 = test: as above; details: P. falciparum in erythrocytes, SYBR Green DNA, 72 h
In short: as §1

7G8 = test: as above; details: P. falciparum in erythrocytes, SYBR Green DNA, 72 h
In short: as §1

AA1029 = test: as above; details: P. falciparum in erythrocytes, SYBR Green DNA, 72 h
In short: as §1

AS120 = test: as above; details: P. falciparum in erythrocytes, SYBR Green DNA, 72 h
In short: as §1

ATS189 = test: as above; details: P. falciparum in erythrocytes, SYBR Green DNA, 72 h
In short: as §1

ATS95 = test: as above; details: P. falciparum in erythrocytes, SYBR Green DNA, 72 h
In short: as §1

C2A = test: as above; details: P. falciparum in erythrocytes, SYBR Green DNA, 72 h
In short: as §1

CP185 = test: as above; details: P. falciparum in erythrocytes, SYBR Green DNA, 72 h
In short: as §1

[3] = measured here: PEO1 parental Z-AUC
Potency means the concentration at half of the fitted maximal effect.

Cc1ccc(S(=O)(=O)Cc2nc(-c3ccc(C(=O)NCc4cccnc4)cc3)oc2C)cc1
Z-AUC [1]: -1.97 (inactive) | Z-AUC [1, 3]: -3.12 | Z-AUC ([1]; measured here: PEO4 Z-AUC): -2.76

COc1cc(OC)c(/C=C/S(=O)(=O)Cc2ccc(OC)c(NCC(=O)O)c2)c(OC)c1
Potency [1]: 19.5 nM (active) | Z-AUC [1, 3]: -2.09 | Z-AUC ([1]; measured here: PEO4 Z-AUC): -1.96

O=C(c1ccc(/C=C/c2n[nH]c3ccccc23)cc1)N1CCNCC1
Z-AUC [1]: -0.885 (inactive) | Z-AUC [1, 3]: -0.223 | Z-AUC ([1]; measured here: PEO4 Z-AUC): -0.438

CS(=O)(=O)N1CCC(NC(=O)c2[nH]ncc2NC(=O)c2c(Cl)cccc2Cl)CC1
Z-AUC [1]: -1.39 (inactive) | Z-AUC [1, 3]: -1.73 | Z-AUC ([1]; measured here: PEO4 Z-AUC): -1.67

Cc1[nH]nc(C(F)(F)F)c1Cc1sc2c(c1C(=O)N1C[C@](C)(O)CO1)c(=O)n(C)c(=O)n2C(C)C
Z-AUC [1]: 0.988 (inactive) | Z-AUC [1, 3]: 0.611 | Z-AUC ([1]; measured here: PEO4 Z-AUC): 0.623

CCN1CCN(Cc2ccc(Nc3ncc(F)c(-c4cc(F)c5nc(C)n(C(C)C)c5c4)n3)nc2)CC1
Z-AUC [1]: 0.0865 (inactive) | Z-AUC [1, 3]: 0.712 | Z-AUC ([1]; measured here: PEO4 Z-AUC): 0.621

COc1ccc(Cl)c(Nc2nc3ccccc3nc2NS(=O)(=O)c2cccc(NC(=O)C(C)(C)N)c2)c1
Z-AUC [1]: -0.00434 (inactive) | Z-AUC [1, 3]: 0.542 | Z-AUC ([1]; measured here: PEO4 Z-AUC): 0.742

COc1cc2c(NC3CCN(CC4CCCCC4)CC3)nc(N3CCCN(C(C)C)CC3)nc2cc1OCCCN1CCCCC1
Z-AUC [1]: 0.256 (inactive) | Z-AUC [1, 3]: 0.301 | Z-AUC ([1]; measured here: PEO4 Z-AUC): -0.248

CCNC(=O)Nc1ncc(-c2cc(-c3c(C)cc(OC)cc3C)nc(-c3cnccn3)n2)s1
Z-AUC [1]: 0.457 (inactive) | Z-AUC [1, 3]: 1.44 | Z-AUC ([1]; measured here: PEO4 Z-AUC): 1.47

CC(C)c1cc(CNc2nc(Nc3cc(C4CC4)[nH]n3)cc(N3CCN(C)CC3)n2)on1
Potency [1]: 549 nM (active) | Z-AUC [1, 3]: -1.91 | Z-AUC ([1]; measured here: PEO4 Z-AUC): -2.1

O=C(NOCC(O)CO)c1ccc(F)c(F)c1Nc1ccc(I)cc1F (stereo not drawn)
Z-AUC [1]: -1.69 (inactive) | Z-AUC [1, 3]: -1.32 | Z-AUC ([1]; measured here: PEO4 Z-AUC): -0.907

Cc1nc([C@](C)(O)CO)sc1-c1cnc(N)c(O[C@H](C)c2cc(F)ccc2-n2nccn2)c1
Z-AUC [1]: 1.59 (inactive) | Z-AUC [1, 3]: 0.437 | Z-AUC ([1]; measured here: PEO4 Z-AUC): -0.14

CC(C)[C@@H](CS(=O)(=O)C(C)C)N1C(=O)[C@@](C)(CC(=O)O)C[C@H](c2cccc(Cl)c2)[C@H]1c1ccc(Cl)cc1
Z-AUC [1]: 1.18 (inactive) | Z-AUC [1, 3]: 1.37 | Z-AUC ([1]; measured here: PEO4 Z-AUC): 1.87

COCCOc1cnc2ccn([C@H](C)c3nnc4c(F)cc(-c5cnn(C)c5)cn34)c(=O)c2c1
Z-AUC [1]: 1.14 (inactive) | Z-AUC [1, 3]: 0.929 | Z-AUC ([1]; measured here: PEO4 Z-AUC): 1.44

CCOc1cc2ncc(C#N)c(Nc3ccc(F)c(Cl)c3)c2cc1NC(=O)/C=C/CN(C)C
Z-AUC [1]: -0.44 (inactive) | Z-AUC [1, 3]: -0.362 | Z-AUC ([1]; measured here: PEO4 Z-AUC): -0.838

CC#CC(=O)N1CCC[C@H]1c1nc(-c2ccc(C(=O)Nc3ccccn3)cc2)c2c(N)nccn12
Z-AUC [1]: -0.264 (inactive) | Z-AUC [1, 3]: 0.632 | Z-AUC ([1]; measured here: PEO4 Z-AUC): 0.342

COc1cccc(Nc2ncnn3ccc(CN4CC[C@@H](N)[C@H](O)C4)c23)c1
Potency [1]: 2190 nM (active) | Z-AUC [1, 3]: -1.46 | Z-AUC ([1]; measured here: PEO4 Z-AUC): -1.16

Clc1cc2c(NC3CCCC3)nnc(-c3ccncc3)c2cc1Cl
Z-AUC [1]: -0.0819 (inactive) | Z-AUC [1, 3]: 0.551 | Z-AUC ([1]; measured here: PEO4 Z-AUC): 0.556

COC(=O)N(C)c1c(N)nc(-c2nn(Cc3ccccc3F)c3ncccc23)nc1N
Z-AUC [1]: 0.294 (inactive) | Z-AUC [1, 3]: 0.888 | Z-AUC ([1]; measured here: PEO4 Z-AUC): 0.894

Cc1c(F)cc(C(=O)NC2CC2)cc1-c1c(F)cn2c(C(C)(C)C)nnc2c1F
Z-AUC [1]: 0.645 (inactive) | Z-AUC [1, 3]: 0.963 | Z-AUC ([1]; measured here: PEO4 Z-AUC): 1.81

CC[C@]1(O)CC2CN(CCc3c([nH]c4ccccc34)[C@@](C(=O)OC)(c3cc4c(cc3OC)N(C)[C@H]3[C@@](O)(C(=O)OC)[C@H](OC(C)=O)[C@]5(CC)C=CCN6CC[C@]43[C@@H]65)C2)C1 (stereo partly drawn)
Z-AUC [1]: -0.152 (inactive) | Z-AUC [1, 3]: -1.01 | Z-AUC ([1]; measured here: PEO4 Z-AUC): -0.893 | Potency ([2]; parasite line A): 2510 nM (active) | Potency ([2]; parasite line B): 3980 nM (active) | Potency (3D7): 794 nM (active) | Potency (7G8): 1120 nM (active) | Potency (AA1029): 1410 nM (active) | Potency (AS120): 2510 nM (active) | Potency (ATS189): 4470 nM (active) | Potency (ATS95): 3550 nM (active) | Potency (C2A): 2820 nM (active) | Potency (CP185): 3550 nM (active)

C=CC(=O)Nc1cccc(Nc2nc(Nc3ccc(N4CCN(C(C)=O)CC4)cc3OC)ncc2C(F)(F)F)c1
Z-AUC [1]: -0.226 (inactive) | Z-AUC [1, 3]: 0.717 | Z-AUC ([1]; measured here: PEO4 Z-AUC): -0.058

COc1ccc(C(=O)C2CCN(CC(=O)N(Cc3nc4c(c(=O)[nH]3)COCC4)CC3CC3)CC2)cc1
Z-AUC [1]: -0.974 (inactive) | Z-AUC [1, 3]: -0.643 | Z-AUC ([1]; measured here: PEO4 Z-AUC): -0.695

CN1CCN(C(=O)c2ccc3cc(CCNc4ncnc5ccc(C#N)cc45)ccc3c2)CC1
Z-AUC [1]: -0.0214 (inactive) | Z-AUC [1, 3]: -0.289 | Z-AUC ([1]; measured here: PEO4 Z-AUC): -0.499

CCCCc1nc2cc(/C=C/C(=O)NO)ccc2n1CCN(CC)CC
Z-AUC [1]: 0.0461 (inactive) | Z-AUC [1, 3]: -0.0677 | Z-AUC ([1]; measured here: PEO4 Z-AUC): -0.293

CC(=O)O[C@H]1C(=O)[C@@]2(C)[C@H]([C@H](OC(=O)c3ccccc3)[C@]3(O)C[C@H](OC(=O)[C@H](O)[C@@H](NC(=O)c4ccccc4)c4ccccc4)C(C)=C1C3(C)C)[C@]1(OC(C)=O)CO[C@@H]1C[C@@H]2O
Potency ([2]; parasite line A): 355 nM (active) | Potency ([2]; parasite line B): 251 nM (active) | Potency (3D7): 282 nM (active) | Potency (7G8): 398 nM (active) | Potency (AA1029): 562 nM (active) | Potency (AS120): 398 nM (active) | Potency (ATS189): 631 nM (active) | Potency (ATS95): 631 nM (active) | Potency (C2A): 355 nM (active) | Potency (CP185): 199 nM (active)

CNC(=O)c1cccc(-c2ccc3c(N4CCOC[C@@H]4C)nc(N4CCOC[C@@H]4C)nc3n2)c1
Z-AUC [1]: -1.02 (inactive) | Z-AUC [1, 3]: -0.895 | Z-AUC ([1]; measured here: PEO4 Z-AUC): -0.994
